Screens: PubChem, National Center for Advancing Translational Sciences (NCATS)
Rab9 promoter act – activators of Rab9 promoter | Huh7 Rab9 promoter-luciferase reporter, luminescence, 24 h | Potency, µM (highest dose often 9.22 µM), for inactives: top-dose activation, negative = inhibition, most hits filed as activators | actives 2.8% (n = 320,000); also: % of control where 0% means no effect; nearly all actives have a fitted effect of over 60% in size
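Huh7 cells stably carrying a Rab9 promoter-luciferase reporter, 1500 cells per well in OP-MEM I with 10% FBS, treated with compound 24 hours at 37C. Luciferase activity read by luminescence after 10 minutes with Amplite reagent.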
ELG1 repair inh – blocks ELG1-dependent DNA repair in HEK293T cells; HEK293T ELG1-luciferase reporter, luminescence, 16 h; DNA damage induced by 5-fluorouridine; Potency, µM (doses to about 46.1 µM), without a hit: at the highest dose activity change, negative = inhibition, most hits filed as inhibitors; actives 2.3% (n = 330,000); AID 504467; also: % is scaled to controls: 0 for no effect and ±100 for the full control effect; nearly all actives have a fitted effect of over 55% in size
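Step one: seed 2,000 cells per well. Step two: pin-transfer compound or DMSO alongside 5-fluorouridine. Step three: incubate 16 hr, 37 °C, 5% CO2. Step four: add ONE-Glo, wait 30 min, read luminescence.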
ELG1 genotoxic – genotoxicity induction in ELG1-luciferase HEK293T cells. HEK293T ELG1-luciferase reporter, luminescence, 16 h. Potency, µM (highest dose often 46 µM), inactives show at the top dose activity change, positive = activation, usual class: activators. actives 1.3% (n = 330,000). AID 504466; also: % of control where 0% means no effect; nearly all actives have a fitted effect of over 60% in size
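Reporter readout depends on ELG1 protein level, which increases with genetic stress. After 16 hr compound exposure at 37 °C, luciferase activity was quantified using ONE-Glo.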
FLuc counter – inhibits or activates purified firefly luciferase, miR-21 counter-screen. Potency, µM (doses to about 57.5 µM), inactives show at the highest dose activity change, negative = inhibition, most hits filed as inhibitors. P08659. AID 588342. purified FLuc, Km substrates, luminescence inhibition. actives 6.9% (n = 360,000);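 also: plate controls were vehicle for no effect and reference inhibitor for full effect; nearly all actives have a fitted effect of over 55% in size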
Target sequence (P08659 whole entry, looked up): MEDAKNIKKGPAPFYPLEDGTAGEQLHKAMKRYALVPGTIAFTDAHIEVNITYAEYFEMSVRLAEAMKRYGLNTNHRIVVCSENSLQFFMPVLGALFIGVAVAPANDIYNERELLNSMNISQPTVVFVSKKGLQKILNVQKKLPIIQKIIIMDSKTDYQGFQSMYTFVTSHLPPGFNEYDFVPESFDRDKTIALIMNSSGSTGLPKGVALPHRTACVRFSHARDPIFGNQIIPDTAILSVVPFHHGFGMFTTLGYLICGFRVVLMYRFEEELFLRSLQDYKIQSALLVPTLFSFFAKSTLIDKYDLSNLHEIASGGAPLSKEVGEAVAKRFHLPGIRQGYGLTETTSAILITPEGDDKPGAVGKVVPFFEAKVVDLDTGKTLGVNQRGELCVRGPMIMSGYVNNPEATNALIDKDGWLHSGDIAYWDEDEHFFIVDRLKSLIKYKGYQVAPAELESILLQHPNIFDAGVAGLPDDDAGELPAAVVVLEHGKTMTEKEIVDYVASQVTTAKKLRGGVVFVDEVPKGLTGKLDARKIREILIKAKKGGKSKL
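Purified P. pyralis luciferase, 10 nM final, with Km-level 10 uM D-luciferin and 10 uM ATP in 50 mM Tris acetate pH 7.5, 10 mM Mg acetate, 0.01% Tween-20, 0.05% BSA; 6-point qHTS titration about 60 µM downward; luminescence read.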
NPC1 promoter act – NPC1 promoter activation | Potency, µM (highest dose often 9.22 µM), for inactives: at the top dose activation, usual class: activators | actives 2.4% (n = 320,000) | Huh7 NPC1 promoter luciferase reporter, 24 h; also: % of control where 0% means no effect; nearly all actives have a fitted effect of over 60% in size
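Luminescence read-out of NPC1 promoter-driven luciferase in stably transfected Huh7 cells; compounds delivered in DMSO and left 24 h at 37C, 5% CO2, qHTS titration format.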
SMN2 splice enh – increases expression of the SMN2 splice variant; HEK293 SMN2-luciferase splicing reporter, luminescence, 30-36 h; Potency, µM (series often up to 46.1 µM), for inactives: at the highest dose activity change, positive = activation, usual class: activators; actives 2.8% (n = 210,000); also: % of control where 0% means no effect; nearly all actives have a fitted effect of over 55% in size
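HEK293 cells carry an SMN2 […]–luciferase reporter in which exon 7 inclusion puts luciferase in frame. Cells were plated 10-12 h before compound addition, then incubated 30-36 h at 37C. ONE-Glo luminescence was read; sodium butyrate at 4.5 mM final served as control.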
The depositor's hits bear a star; ? = inconclusive; / = no result shown; [ ] = dose if it differs, or a comment. A selection: hits, their analogues and other compounds. The true share with any hit is near 9.2%. Calls follow the shape of the dose curve; as a rule, active = well fitted curve in the direction sought with a large enough effect; inconclusive = small, poorly fitted or top-dose-only effect, or another doubt; inactive = no such curve, though single readings can be large; an effect the other way counts as inactive or inconclusive. Potency is read from the fitted curve at half-maximal effect.

SMILES | Rab9 promoter act | ELG1 repair inh | ELG1 genotoxic | FLuc counter | NPC1 promoter act | SMN2 splice enh
Cc1ccc(N(CC(=O)NCc2ccccc2)S(=O)(=O)c2c(C)noc2C)cc1 | -0.2% | 9.4% | 1.9% | 2.1% | 0.3% | /
CCn1c(N2CCN(S(=O)(=O)c3ccc(Cl)cc3)CC2)nc2ccccc21 | -4.9% | 14.6µM* | -16.4% | -0.2% | -9.9% | -43.3%
CCOc1ccc(C(CC(=O)O)NC(=O)COc2ccccc2OC)cc1OC (stereo not given) | -6.3% | 21.1% | 2.3% | -7.3% | -1.5% | 22.4µM*
COc1cc(/C=N/NC(=O)C23CC4CC(CC(C4)C2)C3)cc(Br)c1O | 3.0% | 0.9% | 1.7% | 13.5µM* | -1.1% | 5.7%
CC(NS(=O)(=O)c1ccc(OCC(=O)N2CCOCC2)c(Cl)c1)c1ccccc1 (stereo not given) | 2.0% | 14.6µM* | 2.1% | 7.0% | -0.2% | -32.2%
COc1ccc(CC(=O)Nc2ccc3c(c2)CCC3)cc1OC | -15.8% | 10.3µM* | 13.9% | -2.5% | -4.5% | -58.5%
Oc1c(N=NC(=S)Nc2ccccc2F)c2ccccc2n1Cc1ccccc1Cl | -2.5% | -18.6% | -5.3% | 0.2% | -4.9% | -47.6%
COc1ccccc1CNC(=O)CCCCn1c(=O)c2ccccc2n(CC(=O)Nc2cccc(Cl)c2)c1=O | / | / | / | -0.3% | / | -17.2%
Cn1cccc1/C=N/NC(=O)c1sc2cc(Cl)ccc2c1Cl | 1.2% | 15.9% | 11.2% | -0.4% | -1.5% | /
O=C(c1ccco1)N1CCCC(Nc2ccc3c(c2)OCCO3)C1 (stereo not given) | ? | ? | ? | 23.9µM* | ? | /
Cc1ccccc1OCC(=O)Nc1ccccc1-c1ccccc1 | 0.891µM* | ? | ? | 4.78µM* | 0.891µM* | ?
Cc1ccc(-n2cccn2)c(CN2CCCC(C(=O)c3sccc3C)C2)c1 (stereo not given) | -0.7% | 16.4µM* | -14.0% | 0.0% | -7.3% | /
CC(C)n1ncc2c(C(=O)Nc3cccc(S(=O)(=O)N(C)C)c3)cc(C3CC3)nc21 | 2.7% | 20.6µM* | -9.5% | 0.0% | -1.6% | /
CCC(C)NC(=O)c1cnn(-c2ccc(Cl)cc2)c1C1CCN(C(=O)OC(C)(C)C)CC1 (stereo not given) | / | / | / | 4.0% | / | /
O=[N+]([O-])c1cccc(S(=O)(=O)Nc2nc3ccccc3nc2Nc2cccc(S(=O)(=O)N3CCCCC3)c2)c1 | -26.9% | 2.06µM* | -8.9% | 1.1% | -11.6% | -51.8%
COC(=O)c1ccc(COc2ccc(/C=N/Nc3cccc(C(=O)O)c3)cc2)cc1 | 0.398µM* | ? | ? | 2.69µM* | 0.708µM* | /
COc1cc(OC)c(NC(=O)C2=C(C)C(=O)OC23CCCCC3)cc1Cl | / | / | / | 2.4% | / | -5.7%
O=c1oc2cc(O)ccc2cc1-c1nc(-c2ccc(Cl)c(Cl)c2)cs1 | / | / | / | -3.7% | / | /
Cc1cc(C)c(Cn2c3ccccc3c3cnn(CC(=O)NCc4ccc(Cl)cc4)c(=O)c32)c(C)c1 | / | / | / | 2.0% | / | 4.5%
COC(=O)Nc1nc2ccc(C(=O)c3ccccc3)cc2[nH]1 | / | / | / | / | / | 23.2%
COCCCNC(=O)Cn1cnc2c(OCc3ccccc3)ncnc21 | / | 6.1% | 0.4% | / | / | /
Cn1c(N)c(C(=O)CSc2ccc3c(c2)OCCO3)c(=O)n(C)c1=O | 6.4% | ? | -7.3% | ? | -0.8% | -20.3%
O=C(c1ccco1)N1CCN(C(=O)c2cnn3c(C(F)(F)F)cc(-c4cccs4)nc23)CC1 | 0.6% | 5.8µM* | -11.3% | 6.7% | -6.9% | /
COC(=O)/N=C(/Cc1ccc(OC)cc1)c1ccc(OC)cc1 | 17.4% | ? | 8.4% | 0.757µM* | 18.5% | /
O=C(c1ccccc1)c1coc2ccc(O)c(Cl)c12 | 13.5% | ? | ? | ? | 13.2% | 12.1%
SMILES | Rab9 promoter act | ELG1 repair inh | ELG1 genotoxic | FLuc counter | NPC1 promoter act | SMN2 splice enh
CC(=O)Nc1cccc(OCc2cnc(Cl)s2)c1 | 6.1% | ? | 13.3% | -19.7% | -2.0% | 18.7%
COc1cccc(-c2nc3ccccc3c(=O)o2)c1 | 8.7% | ? | ? | 4.78µM* | 12.3% | -13.2%
CC(=O)c1cccc(OCc2cc(C(=O)N3C[C@@H](C)O[C@@H](C)C3)no2)c1 | ? | ? | ? | 15.1µM* | ? | /
Cc1[nH]c(=O)[nH]c(=O)c1NC(=O)c1ccc(OC(C)C)cc1 | -2.7% | -4.5% | 0.9% | -0.5% | -3.1% | /
COc1ccccc1NC(=O)c1sc2nc(C)c(C(=O)Nc3ccc(C)cc3C)c(-c3ccccc3Cl)c2c1N | / | / | / | -0.6% | / | 19.5%
Cc1cc(SCC(=O)OC(C)C(=O)N(C)c2ccccc2)nc2ccccc12 (stereo not given) | -4.7% | -0.8% | -3.1% | 0.9% | 5.3% | /
C=CCN1C(=O)c2ccc(C(=O)N3CCN(S(=O)(=O)c4cc(C)ccc4C)CC3)cc2C1=O | -2.2% | -0.3% | -3.8% | 1.2% | -1.4% | /
COC(=O)c1c(NC(=O)Cc2coc3ccc(C(C)C)cc23)sc2c1CCC2 | / | / | / | -7.4% | / | 1.8%
O=C(Nc1ncc(Cc2ccccc2Cl)s1)c1ccc2c(c1)CC(c1ccccc1)OC2=O (stereo not given) | / | / | / | -0.8% | / | -4.5%
COC(=O)c1ccc(-c2nc(-c3cccs3)no2)cc1 | ? | ? | 0.366µM* | 0.151µM* | 0.316µM* | 10.3%
O=C(Nc1ccc(N2CCOCC2)c(Cl)c1)c1ccc([N+](=O)[O-])o1 | ? | -5.5% | ? | 12µM* | 26.8% | ?
C/C(=N\NC(=O)c1c(C)nc2ccccn12)c1ccco1 | 2.51µM* | ? | ? | ? | ? | 10µM*
CCN1c2ccccc2-c2nc(SCC(=O)NCc3ccc(Cl)cc3)ncc2S1(=O)=O | / | / | / | -1.6% | / | /
N#Cc1ccccc1NC(=O)CSc1nccn1CCc1ccccc1 | ? | ? | 20.6µM* | 21.3µM* | ? | ?
Cc1ccc(CNC(=O)c2ccc(Cn3c(SCc4ccccc4F)nc4cccnc43)cc2)cc1 | / | / | / | 6.75µM* | / | /
CC1CCN(C(=O)COC(=O)CCC(=O)c2ccc(Cl)cc2)CC1 | / | 0.0% | 11.1% | / | / | /
COc1cccc(CN2CCc3nc(Nc4ccc5c(c4)OCCO5)ncc3C2)c1 | / | / | / | 23.9µM* | / | /
CC(=O)c1c(C)[nH]c(C(=O)OCC(=O)N2CCc3ccccc32)c1C | ? | ? | 5.7% | -17.7% | 3.98µM* | /
C/C(CC(=O)Nc1c(C)cc(C)cc1C)=N\NC(=O)Cc1ccccc1 | 2.4% | 11.6% | -6.4% | 1.7% | -5.2% | /
COc1ccc(S(=O)(=O)N2CCOCC2)cc1NC(=O)Cc1c(Cl)cccc1Cl | -5.5% | 6.4% | 3.5% | 3.3% | -1.4% | 8.3%
Cc1ccc(Cn2c(O)c(N=NC(=S)Nc3ccccc3F)c3ccccc32)cc1 | -1.5% | 5.17µM* | -7.1% | -0.5% | -2.2% | /
COc1ccc(COc2ccccc2C(=O)NCc2ccccc2)cc1F | -11.5% | 25.9µM* | -7.0% | -1.3% | 0.3% | -49.8%
Cc1ccc(C(=O)NCC(=O)OCC(=O)Nc2cc(S(=O)(=O)N3CCOCC3)ccc2C)cc1 | -9.2% | 22.2% | -3.7% | ? | -3.4% | /
